Screening results as filed in PubChem.
SW480 rerep = inducers of DNA re-replication in SW480 colon cancer cells; SW480 DNA re-replication, Hoechst DNA content imaging, 48 h; Potency, µM (series often up to 46.1 µM), hits mostly activators; hit rate 1.8% among 340,000; further: nearly all actives have a fitted effect of over 55% in size
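Image-based read-out: total Hoechst fluorescence of nuclei (405 nm excitation, 500-530 nm emission), with hits raising the fraction of high-intensity nuclei. SW480 colon cells incubated 48 hr with compounds at 37 C.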
KCNH2 3.1 inh = blocks the human KCNH2 3.1 channel isoform | hit rate 0.95% among 340,000 | U2OS KCNH2 3.1, thallium flux FluxOr; stronger effect = lower value | activity change, % (tested at about 1.8 µM);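 active means maximum activity change below -70%; inconclusive means maximum activity change from -70% to -50%; inactive means maximum activity change above -50%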;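 further: thallium influx rate constant from kinetic fluorescence after stimulation buffer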
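Virally transduced U2OS (3.1 isoform, 4 h infection in dark at RT) → overnight 37 C → FluxOr + Red40 in HBSS/HEPES, 45 min → stimulation buffer, 2 min kinetic read → rate constant vs DMSO controls.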
MCF10A rerep = DNA re-replication induction in MCF 10a cells; Potency, µM (highest dose often 46.1 µM), hits mostly activators; MCF 10A DNA re-replication, Hoechst nuclear intensity, 48 h; AID 624296; hit rate 2.9% among 350,000; further: nearly all actives have a fitted effect of over 50% in size
hERG WT inh = KCNH2 (human, wildtype) channel inhibition | U2OS, BacMam KCNH2, thallium flux FluxOr; stronger effect = lower value | hit rate 0.37% among 340,000 | activity change, % at 1.84 µM | Q12809 | AID 720551;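 active means maximum activity change below -70%; inconclusive means maximum activity change between -70% and -50%; inactive means maximum activity change above -50%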
Target sequence (Q12809 whole entry, looked up): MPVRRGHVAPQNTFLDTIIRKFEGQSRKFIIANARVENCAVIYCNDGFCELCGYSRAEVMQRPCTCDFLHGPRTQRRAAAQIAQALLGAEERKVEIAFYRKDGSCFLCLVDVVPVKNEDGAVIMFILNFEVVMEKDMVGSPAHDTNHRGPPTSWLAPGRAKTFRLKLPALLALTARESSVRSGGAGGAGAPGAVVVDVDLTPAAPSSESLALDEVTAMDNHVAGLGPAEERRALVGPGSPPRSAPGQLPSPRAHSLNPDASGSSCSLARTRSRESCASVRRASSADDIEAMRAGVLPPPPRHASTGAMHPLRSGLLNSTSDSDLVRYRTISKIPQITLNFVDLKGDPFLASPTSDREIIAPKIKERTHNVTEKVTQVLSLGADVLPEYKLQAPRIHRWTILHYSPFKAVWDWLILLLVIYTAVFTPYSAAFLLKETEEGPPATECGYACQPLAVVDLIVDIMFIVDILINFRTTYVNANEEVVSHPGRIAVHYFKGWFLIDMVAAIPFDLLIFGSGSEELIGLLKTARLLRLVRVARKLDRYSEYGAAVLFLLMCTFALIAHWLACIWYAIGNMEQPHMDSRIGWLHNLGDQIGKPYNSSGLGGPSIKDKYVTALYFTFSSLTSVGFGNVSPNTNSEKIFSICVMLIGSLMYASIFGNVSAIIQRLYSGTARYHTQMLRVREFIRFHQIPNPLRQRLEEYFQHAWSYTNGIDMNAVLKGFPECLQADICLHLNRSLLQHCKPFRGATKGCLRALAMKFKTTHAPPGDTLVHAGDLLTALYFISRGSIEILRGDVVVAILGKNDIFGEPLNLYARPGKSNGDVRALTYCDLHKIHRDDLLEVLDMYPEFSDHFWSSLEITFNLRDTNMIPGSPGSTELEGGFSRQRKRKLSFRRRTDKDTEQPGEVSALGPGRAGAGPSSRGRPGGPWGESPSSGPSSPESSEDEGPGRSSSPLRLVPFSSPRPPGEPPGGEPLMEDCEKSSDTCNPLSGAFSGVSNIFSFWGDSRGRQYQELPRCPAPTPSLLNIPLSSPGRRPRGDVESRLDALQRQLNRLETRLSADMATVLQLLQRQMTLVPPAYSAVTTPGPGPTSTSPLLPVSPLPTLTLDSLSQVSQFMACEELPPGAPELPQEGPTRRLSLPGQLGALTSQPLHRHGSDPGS
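U2OS cells transduced with wild-type KCNH2 virus are loaded with FluxOr dye for 45 min, and thallium flux is measured in kinetic reads before and after stimulation buffer. Rate constants are normalized to DMSO controls.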
KB-3-1 tox = KB-3-1 parental cell cytotoxicity | KB-3-1 viability, CellTiter-Glo ATP luminescence, 72 h | Potency, µM (series often up to 46.1 µM), usual class: cytotoxic | hit rate 1.4% among 400,000 | AID 1347075; further: nearly all actives have a fitted effect of over 60% in size
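Cytotoxicity measured as CellTiter-Glo luminescence after 72 h at 37 C. Compound titrations were pinned onto drug-naive KB-3-1 parental adenocarcinoma cells grown in DMEM with 10% FBS, and normalized data fitted to concentration-response curves.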
KB-V1 cytotox = kills drug-selected multidrug resistant KB-V1 cells | hit rate 3.4% among 400,000 | Potency, µM (top dose mostly 46.1 µM), usual class: cytotoxic | KB-V1 MDR cells viability, CellTiter-Glo, 72 h; further: nearly all actives have a fitted effect of over 60% in size
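Readout: CellTiter-Glo luminescence, 10 min after addition. Cells: KB-V1 MDR subline, 72 h at 37 degrees C with compound. Analysis: corrected, normalized data fitted to concentration-effect curves.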
Large screens that a line does not name were inactive; ! = not confirmed by another sample. Most compounds without a hit are left out; they make up all but 7.6% or so of the library. Unless noted, the call rests on the fitted dose curve; in most records, active means well fitted curve in the direction sought with a large enough effect; inconclusive means small, poorly fitted or top-dose-only effect, or another doubt; inactive means no such curve, though single readings can be large; an effect the other way counts as inactive or inconclusive.

COc1ccccc1OCCN1CSC(=S)N(C)C1	SW480 rerep 2.6µM, MCF10A rerep 7.3µM, KB-3-1 tox 5.2µM, KB-V1 cytotox inconclusive
CCc1ccccc1N(C)S(=O)(=O)c1ccc(-c2cc(C)no2)s1	MCF10A rerep 2.3µM, KB-3-1 tox inconclusive, KB-V1 cytotox inconclusive
O=C(Nc1nc2ccccc2s1)C1CCN(S(=O)(=O)c2cc([N+](=O)[O-])ccc2Cl)CC1	SW480 rerep inconclusive, KB-3-1 tox 2.3µM, KB-V1 cytotox 13µM
CCOC(=O)c1c(NC(=S)NCCc2ccccc2)sc2c1CC(C(C)C)OC2 (stereo not given)	KB-V1 cytotox 21µM
COC(=O)C(C)Sc1nnc2cc(C)c3cc(C)cc(C)c3n12 (stereo not given)	none (no result: SW480 rerep, KCNH2 3.1 inh, MCF10A rerep, hERG WT inh)
COc1ccc(OC)c(NS(=O)(=O)c2cccs2)c1	none
CC(=O)Nc1ccc(OC2=NS(=O)(=O)c3ccccc32)cc1	none (no result: SW480 rerep, KCNH2 3.1 inh, MCF10A rerep, hERG WT inh)
C/C(=N/NC(=O)c1ccc(C)s1)c1cccc(NC(=O)c2ccoc2C)c1	none
COc1ccc(-c2cc(C(F)(F)F)n3nc(C(=O)NCCCn4ccnc4)cc3n2)cc1	SW480 rerep inconclusive, MCF10A rerep 13µM
O=C(C[n+]1ccc2ccccc2c1)c1ccc(O)c(O)c1	none (no result: SW480 rerep, KCNH2 3.1 inh, MCF10A rerep, hERG WT inh)
O=S1(=O)CCO[C@H]2CCCC[C@@H]2N1Cc1ccccc1	none (no result: SW480 rerep, KCNH2 3.1 inh, MCF10A rerep, hERG WT inh)
O=C(NCc1ccccn1)c1ccc(-c2ccccc2)cc1	none
CCC(C(=O)N1CCN(c2ccccc2OC)CC1)c1ccccc1 (stereo not given)	MCF10A rerep inconclusive, KB-3-1 tox inconclusive, KB-V1 cytotox 20.6µM
N#CCC(=O)NN	none (no result: KCNH2 3.1 inh, hERG WT inh, KB-3-1 tox, KB-V1 cytotox)
Nc1cc(N)nc(SCC(=O)NCC(=O)Nc2ccc(F)c(F)c2F)n1	KB-V1 cytotox inconclusive
Cc1cccc(Nc2ncccc2C(=O)NCc2cccs2)c1C	KCNH2 3.1 inh -73
Cc1ccc(-c2csc(N3CCN(CCCn4c(-c5ccncc5)nc5ccccc54)CC3)n2)cc1	SW480 rerep inconclusive, MCF10A rerep 23µM, KB-3-1 tox inconclusive, KB-V1 cytotox 18µM
Cc1cc(NC(=O)c2ccco2)cc(-c2nc3cc(Cl)ccc3o2)c1O	none (no result: SW480 rerep, KCNH2 3.1 inh, MCF10A rerep, hERG WT inh)
Cc1cc(N/N=C(/CCC(=O)O)C(=O)O)nc2ccccc12	none
O=C(CN1CCN(c2ccc(C(F)(F)F)cn2)CC1)NCc1ccc2c(c1)OCO2	none
Cc1ccc(S(=O)(=O)c2cc3c(=O)n4ccccc4nc3n(CC3CCCO3)c2=N)cc1C (stereo not given)	KB-V1 cytotox 4.6µM
COc1ccc2c(c1)c(=O)c(S(=O)(=O)c1ccccc1)cn2CC(=O)Nc1ccc(C)c(Cl)c1	none (no result: SW480 rerep, KCNH2 3.1 inh, MCF10A rerep, hERG WT inh)
CCOC(=O)c1c(-c2ccc(-c3ccccc3)cc2)csc1NC(=O)C1C2CCC(O2)C1C(=O)O (stereo not given)	MCF10A rerep 9.2µM
COc1ccc(-c2nc(S(=O)(=O)c3ccc(C)cc3)c(NCc3ccccc3)o2)cc1	none (no result: SW480 rerep, KCNH2 3.1 inh, MCF10A rerep, hERG WT inh)
CC(C)(C)C1C/C(=C/c2ccccn2)C(=O)/C(=C/c2ccccn2)C1 (stereo not given)	SW480 rerep 0.41µM, MCF10A rerep inconclusive, KB-3-1 tox inconclusive, KB-V1 cytotox inconclusive
COC(=O)c1c(NC(=O)c2ccc(N(C)S(=O)(=O)c3ccc(C)cc3)cc2)sc2c1CCCC2	SW480 rerep inconclusive, MCF10A rerep 5.8µM
COc1ccccc1C(c1c(N)n(C)c(=O)n(C)c1=O)C(C)[N+](=O)[O-] (stereo not given)	MCF10A rerep inconclusive
CCc1ccc(/C=C/C(=O)C2C(=O)c3ccccc3C2=O)cc1	SW480 rerep inconclusive, MCF10A rerep inconclusive
CN(Cc1ccccc1N1CCCC1)C(=O)c1cc2cc(Cl)ccc2o1	MCF10A rerep 15µM, KB-3-1 tox inconclusive, KB-V1 cytotox inconclusive
Cc1nc(N2N=C(c3ccc(Cl)cc3)CC2c2ccco2)sc1C(=O)N(C)C (stereo not given)	SW480 rerep 18µM, MCF10A rerep 23µM, KB-V1 cytotox inconclusive
O=C(CCNc1cc(Cl)cc(Cl)c1)c1cccs1	MCF10A rerep 23µM
COc1ccccc1S(=O)(=O)N1CCn2cccc2C1C (stereo not given)	none
Cc1ccc(N2C(N)=C(C#N)C(c3cccs3)C3=C2CC(C)(C)CC3=O)cc1 (stereo not given)	SW480 rerep inconclusive, KB-3-1 tox inconclusive, KB-V1 cytotox 7.3µM
COc1cc(N2CCCC2)c(OC)cc1/C=C(/C#N)c1ccc(Br)cc1	MCF10A rerep 23µM
Cn1c(-c2cccc(OCc3ccccc3)c2)nc2c1c(=O)[nH]c(=O)n2Cc1ccccc1	MCF10A rerep inconclusive, KB-3-1 tox 14.6µM, KB-V1 cytotox inconclusive
COc1ccc(-c2noc(-c3ccc(Cl)cc3[N+](=O)[O-])n2)cc1OC	KB-V1 cytotox 18.4µM
Cc1cc[n+](CC(=O)c2ccc(F)cc2)c2ccccc12	none (no result: SW480 rerep, KCNH2 3.1 inh, MCF10A rerep, hERG WT inh)
Cc1ccccc1NC(=O)C(=Cc1ccc(C(=O)O)cc1)C(=O)Nc1ccccc1C	SW480 rerep inconclusive, MCF10A rerep 13µM, KB-3-1 tox inconclusive, KB-V1 cytotox inconclusive
COc1cc(/C=C/C(O)=C/C(=O)/C=C/c2ccc(O)cc2)ccc1O	SW480 rerep inconclusive, MCF10A rerep 18.4µM, KB-3-1 tox inconclusive
CN(C1CCCCC1)S(=O)(=O)c1ccc(S(=O)(=O)N2CCCC2)cc1	KB-V1 cytotox inconclusive
Nc1cccc([N+](=O)[O-])c1	KB-V1 cytotox inconclusive
Cc1cc(S(=O)(=O)Nc2ccc(C(=O)N3CCN(c4ccccc4O)CC3)cc2)ccc1F	none
Cc1ccc(N(CC(O)CN2CCCCC2)S(=O)(=O)c2ccccc2[N+](=O)[O-])cc1 (stereo not given)	MCF10A rerep inconclusive
O=C(NC1CCCCC1)N1CCc2ccccc2C1	none
Cc1cc(NCc2ccccc2)n2ncc(-c3ccccc3)c2n1	SW480 rerep inconclusive, MCF10A rerep 18µM, KB-3-1 tox inconclusive
CC(=O)Oc1ccc2c(c1)CCC1C2CCC2(C)C(OC(C)=O)CCC12 (stereo not given)	MCF10A rerep inconclusive, KB-3-1 tox inconclusive, KB-V1 cytotox 10µM
COC(=O)c1c(-c2ccccc2)csc1NC(=O)c1c(-c2ccccc2)noc1C	SW480 rerep inconclusive, MCF10A rerep inconclusive, KB-V1 cytotox 5.8µM
Oc1cccc(-c2nc3ccc4ccccc4c3c3c2CCC3)c1	MCF10A rerep inconclusive
Cc1ccc(-c2nnn3c2nc(NC(C)C)c2ccccc23)cc1	SW480 rerep inconclusive, MCF10A rerep 16.4µM
O=C(c1ccc(CNS(=O)(=O)c2ccccc2)cc1)N1CCN(Cc2ccccc2)CC1	KB-3-1 tox 18µM, KB-V1 cytotox 4.6µM
